The record followed here is PubChem BioAssay (EPA / NIEHS).

Read-out in assay [1]: E-selectin (Homo sapiens) (UniProt P16581)
The experiment in a line: BSK_SAg_Eselectin: BioMAP Diversity Plus: SAg Assay for Eselectin Biomarker Activity (AID 2283091). Particulars: primary human HUVEC with PBMC; actives raise or lower the signal. The method, boiled down: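 Human umbilical vein endothelial cells co-cultured with peripheral blood mononuclear cells, SAg system. E-selectin is measured by ELISA 24 h after dosing and fitted bidirectionally against DMSO. Cytotoxicity is checked by SRB staining of parallel cultures.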

Read-out in assay [2]: Monokine induced gamma interferon (MIG), CXCL9 (gene 4283)
The experiment in a line: BSK_SAg_MIG: BioMAP Diversity Plus: SAg Assay for Monokine induced gamma interferon (MIG) Biomarker Activity (AID 2283092). The conditions noted are these: primary human HUVEC with PBMC; actives raise or lower the signal. The method, boiled down: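 ELISA readout of MIG/CXCL9; primary human umbilical vein endothelial cells co-cultured with peripheral blood mononuclear cells; 24 h post-dose; gain/loss fit vs DMSO baseline.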

A short description of assay [3]: BSK_SAg_PBMCCytotoxicity: PBMC Cytotoxicity Assessment in the BioMAP Diversity Plus: SAg Assay (AID 2283093).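 For AC50: PBMC superantigen activated with SEB plus TSST-1 one hour after compound addition.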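 Note: PBMC viability measured as Alamar Blue reduction fluorescence at 546/580 nm; fitted both ways against DMSO so a hit may be loss or gain of signal.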 Particulars: primary human HUVEC with PBMC. The essentials:
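Alamar Blue reduction (6 h, ex/em 546/580 nm) read after 90 h culture of PBMC pre-dosed 1 h then stimulated with SEB plus TSST-1, 20 ng/mL each. Gain or loss of signal fitted relative to DMSO.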

Read-out in assay [4]: Interleukin-8 (IL8), CXCL8 (gene 3576)
As to the kind of experiment: BSK_SAg_IL8: BioMAP Diversity Plus: SAg Assay for Interleukin-8 (IL8) Biomarker Activity (AID 2283094). Particulars: primary human HUVEC with PBMC; actives raise or lower the signal. The essentials: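 Primary human endothelial cells with PBMC, exposed 24 h; IL-8 determined by ELISA, analysed bidirectionally relative to DMSO.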

Assay [5] can be described thus: BSK_SAg_Proliferation: Cell Proliferation Assessment in the BioMAP Diversity Plus: SAg Assay (AID 2283095).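 Note: relative cell number as total protein by SRB absorbance in sub-confluent culture.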 The conditions noted are these: primary human HUVEC with PBMC. The method, boiled down: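 A human primary co-culture of umbilical vein endothelium and blood mononuclear cells receives compound; relative cell number is quantified at 96 h by SRB staining and 560 nm absorbance, with DMSO-referenced bidirectional curve fitting.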

A short description of assay [6]: BSK_SAg_SRB: Viability Assessment in the BioMAP Diversity Plus: SAg Assay (AID 2283096).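 Note: cells read one day after compound addition; hits may be either gain or loss of signal compared with DMSO.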 Particulars: primary human HUVEC with PBMC. The method, boiled down:
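SRB absorbance at 560 nm served as the viability read-out. Cells (HUVEC plus peripheral blood mononuclear cells) were TCA-fixed and stained 24 h post-dosing; activity fitted in both directions against DMSO controls.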

Assay [7] has as its target human CYP19A1, CYP19A1 (gene 1588) (UniProt P11511). As to the kind of experiment: NVS_ADME_hCYP19A1: NovaScreen (NVS) CYP450-related Enzyme Activity (ADME) Assay for human CYP19A1 (AID 2283098; active = hit-call score of the fitted dose curve at least 0.9, where 1 is the maximum;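 for AC50: potency for inhibitors seen as loss of fluorescent enzyme signal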). The method, boiled down:
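Primary testing was in duplicate at a single 10 uM concentration, with actives followed up in concentration-response series. Fluorescence read-out of recombinant enzyme activity at 0.5 h, cell-free. Acetonitrile was the negative-control baseline.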

The target of assay [8] is human CYP2D6, CYP2D6 (gene 1565) (UniProt P10635). The experiment in a line: NVS_ADME_hCYP2D6: NovaScreen (NVS) CYP450-related Enzyme Activity (ADME) Assay for human CYP2D6 (AID 2283107; active = hit-call score of the fitted dose curve at least 0.9, where 1 is the maximum). The essentials:
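Cell-free assay using recombinant human CYP2D6 expressed in insect cells, with a fluorogenic substrate read after 1 h. Primary screen in duplicate at 10 uM; actives followed up in concentration series. Loss of signal fitted relative to acetonitrile.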

Assay [9] deals with Cytochrome P450 2C19 (Homo sapiens) (UniProt P33261). The experiment in a line: NVS_ADME_hCYP2C19: NovaScreen (NVS) CYP450-related Enzyme Activity (ADME) Assay for human CYP2C19 (AID 2283113; active = hit-call score of the fitted dose curve at least 0.9, where 1 is the maximum;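 note: potency for inhibition seen as loss of fluorescent signal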). The essentials: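 Cell-free recombinant human CYP2C19 from insect cells, fluorescent substrate; activity read by fluorescence intensity 1 h after dosing. Primary screen in duplicate at 10 uM; actives retested in concentration series. Signal loss versus acetonitrile negative control.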

Assay [10] has as its target human Ephrin type-A Receptor 1 (EphA1), EPHA1 (gene 2041) (UniProt P21709). The experiment in a line: NVS_ENZ_hEphA1: NovaScreen (NVS) Enzymatic Assay for human Ephrin type-A Receptor 1 (EphA1) (AID 2283158; active = hit-call score of the fitted dose curve at least 0.9, where 1 is the maximum;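 note: activity is signal loss versus DMSO meaning EphA1 kinase inhibition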). The essentials:
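Cell-free kinase activity with recombinant protein, 1 hour after dosing; product separated by electrophoretic mobility shift, fluorescence read. Primary screen at 25 uM in duplicate; hits run as concentration-response up to 50 uM, relative to DMSO.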

Assay [11] has as its target human CYP1A1, CYP1A1 (gene 1543) (UniProt P04798). The experiment in a line: NVS_ADME_hCYP1A1: NovaScreen (NVS) CYP450-related Enzyme Activity (ADME) Assay for human CYP1A1 (AID 2283100; active = hit-call score of the fitted dose curve at least 0.9, where 1 is the maximum). The method, boiled down:
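Recombinant CYP1A1 with a fluorogenic substrate, cell-free, read 1 h after dosing; acetonitrile as negative control. Single-concentration screen at 10 uM in duplicate, then concentration-response up to 20 uM for chemicals meeting ~30% inhibition threshold.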

The target in assay [12] is rat CYP2A1, Cyp2a1 (gene 24894) (UniProt P11711). The experiment in a line: NVS_ADME_rCYP2A1: NovaScreen (NVS) CYP450-related Enzyme Activity (ADME) Assay for rat CYP2A1 (AID 2283114). The essentials: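 Cell-free fluorescence enzyme-activity read on recombinant rat CYP2A1, taken 0.75 h post-dosing. Compounds were screened in duplicate at 10 uM, then hits tested in concentration series (max 20 uM); inhibition scored relative to acetonitrile baseline.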

The target in assay [13] is rat CYP2C13, Cyp2c13 (gene 171521) (UniProt P20814). The experiment in a line: NVS_ADME_rCYP2C13: NovaScreen (NVS) CYP450-related Enzyme Activity (ADME) Assay for rat CYP2C13 (AID 2283121; active = hit-call score of the fitted dose curve at least 0.9, where 1 is the maximum). The method, boiled down:
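Inhibition is read as decreased fluorescent product formation, referenced to acetonitrile vehicle. Cell-free recombinant rat Cyp2c13 reaction ran 0.75 hour; compounds first at 10 uM in duplicate, then concentration series for actives.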

Assay [14] has as its target Mitogen-activated protein kinase 3 (Homo sapiens) (UniProt P27361). The experiment in a line: NVS_ENZ_hMAPK3: NovaScreen (NVS) Enzymatic Assay for human Mitogen-Activated Protein Kinase 3 (MAPK 3) (AID 2283177; active = hit-call score of the fitted dose curve at least 0.9, where 1 is the maximum). The essentials:
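Chemicals were first tested in duplicate at 25 uM, with hits re-run as concentration series (max 50 uM). Recombinant enzyme activity, measured 1 h post-dose in a cell-free format, was read by fluorescence/mobility shift relative to DMSO.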

Assay [15] concerns the target human Matrix Metalloproteinase-9 (MMP9), MMP9 (gene 4318) (UniProt P14780). As to the kind of experiment: NVS_ENZ_hMMP9: NovaScreen (NVS) Enzymatic Assay for human Matrix Metalloproteinase-9 (MMP9) (AID 2283190; active = hit-call score of the fitted dose curve at least 0.9, where 1 is the maximum;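 note: active means inhibition seen as loss of fluorescence signal versus DMSO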). The essentials: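 Cell-free fluorescence-intensity enzyme activity assay using extracted protein, read 1 h after dosing. Loss of signal versus DMSO baseline indicates inhibition; primary screen in duplicate at 25 uM, actives followed up in concentration series.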

SMILES strings stand for the structures. Results filed as inconclusive are left out. Calls of active or inactive are those of the source. Rule for the calls, unless noted: active = hit-call score of the fitted dose curve at least 0.9, where 1 is the maximum; inactive = score below 0.9.

Sequence of E-selectin (Homo sapiens) (P16581 whole entry, looked up): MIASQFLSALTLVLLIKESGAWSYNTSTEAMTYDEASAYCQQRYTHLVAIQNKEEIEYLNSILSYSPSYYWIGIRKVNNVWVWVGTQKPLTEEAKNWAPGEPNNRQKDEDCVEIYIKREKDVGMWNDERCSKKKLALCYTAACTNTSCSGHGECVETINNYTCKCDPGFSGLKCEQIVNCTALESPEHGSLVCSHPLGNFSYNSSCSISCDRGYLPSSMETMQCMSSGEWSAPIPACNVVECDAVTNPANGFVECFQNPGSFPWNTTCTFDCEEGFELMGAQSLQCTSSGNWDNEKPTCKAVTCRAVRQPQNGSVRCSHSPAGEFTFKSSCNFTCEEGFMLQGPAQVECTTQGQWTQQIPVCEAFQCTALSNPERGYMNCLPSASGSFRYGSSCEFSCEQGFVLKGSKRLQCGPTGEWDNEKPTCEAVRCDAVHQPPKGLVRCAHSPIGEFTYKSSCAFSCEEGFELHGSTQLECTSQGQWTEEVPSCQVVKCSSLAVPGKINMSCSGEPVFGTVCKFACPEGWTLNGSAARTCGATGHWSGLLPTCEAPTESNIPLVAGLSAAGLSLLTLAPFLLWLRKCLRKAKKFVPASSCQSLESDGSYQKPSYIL
Sequence of human Matrix Metalloproteinase-9 (MMP9), MMP9 (gene 4318) (P14780 whole entry, looked up): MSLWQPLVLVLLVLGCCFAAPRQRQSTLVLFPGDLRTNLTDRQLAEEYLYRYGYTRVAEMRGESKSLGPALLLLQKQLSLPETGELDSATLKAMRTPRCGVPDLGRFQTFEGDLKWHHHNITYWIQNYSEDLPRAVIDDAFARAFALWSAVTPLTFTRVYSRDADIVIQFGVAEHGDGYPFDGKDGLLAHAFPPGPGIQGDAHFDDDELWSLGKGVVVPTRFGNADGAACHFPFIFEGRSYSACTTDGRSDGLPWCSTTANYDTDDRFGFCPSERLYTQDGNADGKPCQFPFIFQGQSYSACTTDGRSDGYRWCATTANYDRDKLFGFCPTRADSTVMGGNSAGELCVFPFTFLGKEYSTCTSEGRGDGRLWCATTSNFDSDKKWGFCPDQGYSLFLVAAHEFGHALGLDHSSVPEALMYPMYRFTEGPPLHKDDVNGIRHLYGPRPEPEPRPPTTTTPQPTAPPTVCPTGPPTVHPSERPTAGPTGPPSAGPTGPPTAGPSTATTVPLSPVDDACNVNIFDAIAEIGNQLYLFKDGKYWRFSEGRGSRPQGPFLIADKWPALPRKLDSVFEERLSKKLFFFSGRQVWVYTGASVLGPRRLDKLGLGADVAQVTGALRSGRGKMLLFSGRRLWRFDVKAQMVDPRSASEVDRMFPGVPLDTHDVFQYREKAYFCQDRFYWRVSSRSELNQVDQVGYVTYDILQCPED
Sequence of human CYP19A1, CYP19A1 (gene 1588) (P11511 whole entry, looked up): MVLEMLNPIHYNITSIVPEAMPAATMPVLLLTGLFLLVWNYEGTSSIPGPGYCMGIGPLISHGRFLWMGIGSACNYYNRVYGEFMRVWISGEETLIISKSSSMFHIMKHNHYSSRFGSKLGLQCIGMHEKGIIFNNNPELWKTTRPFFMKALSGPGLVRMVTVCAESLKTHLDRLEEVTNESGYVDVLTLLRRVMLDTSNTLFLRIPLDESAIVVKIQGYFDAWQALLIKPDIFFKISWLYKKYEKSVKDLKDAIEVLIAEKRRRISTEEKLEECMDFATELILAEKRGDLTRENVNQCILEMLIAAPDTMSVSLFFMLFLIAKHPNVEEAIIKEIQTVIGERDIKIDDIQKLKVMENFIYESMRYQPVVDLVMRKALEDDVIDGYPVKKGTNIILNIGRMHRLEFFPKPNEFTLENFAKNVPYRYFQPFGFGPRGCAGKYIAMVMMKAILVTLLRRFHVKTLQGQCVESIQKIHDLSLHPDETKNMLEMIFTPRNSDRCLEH
Sequence of Mitogen-activated protein kinase 3 (Homo sapiens) (P27361 whole entry, looked up): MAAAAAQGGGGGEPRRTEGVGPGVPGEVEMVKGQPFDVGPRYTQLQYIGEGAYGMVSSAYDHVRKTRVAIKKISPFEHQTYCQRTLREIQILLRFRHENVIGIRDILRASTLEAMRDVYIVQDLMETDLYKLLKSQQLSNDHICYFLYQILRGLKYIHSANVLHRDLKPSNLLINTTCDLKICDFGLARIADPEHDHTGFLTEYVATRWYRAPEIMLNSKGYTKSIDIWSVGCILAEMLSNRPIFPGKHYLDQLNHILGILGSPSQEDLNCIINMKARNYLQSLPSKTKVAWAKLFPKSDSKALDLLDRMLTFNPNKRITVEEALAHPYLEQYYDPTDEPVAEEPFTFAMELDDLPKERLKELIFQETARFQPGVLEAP
Sequence of rat CYP2A1, Cyp2a1 (gene 24894) (P11711 whole entry, looked up): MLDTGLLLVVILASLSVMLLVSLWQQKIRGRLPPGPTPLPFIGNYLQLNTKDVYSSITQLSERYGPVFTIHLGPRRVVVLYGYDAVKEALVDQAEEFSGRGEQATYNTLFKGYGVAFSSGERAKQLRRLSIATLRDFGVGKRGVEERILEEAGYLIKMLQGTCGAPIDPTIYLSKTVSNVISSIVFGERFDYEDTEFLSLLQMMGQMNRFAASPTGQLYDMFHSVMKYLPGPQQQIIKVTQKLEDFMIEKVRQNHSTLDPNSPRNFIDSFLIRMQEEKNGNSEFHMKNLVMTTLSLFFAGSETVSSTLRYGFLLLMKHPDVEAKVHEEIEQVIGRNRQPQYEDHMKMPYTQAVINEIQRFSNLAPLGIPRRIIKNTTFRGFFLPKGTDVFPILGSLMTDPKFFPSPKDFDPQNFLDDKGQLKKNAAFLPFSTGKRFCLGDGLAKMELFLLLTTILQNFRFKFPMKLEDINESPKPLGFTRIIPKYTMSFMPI
Sequence of human Ephrin type-A Receptor 1 (EphA1), EPHA1 (gene 2041) (P21709 whole entry, looked up): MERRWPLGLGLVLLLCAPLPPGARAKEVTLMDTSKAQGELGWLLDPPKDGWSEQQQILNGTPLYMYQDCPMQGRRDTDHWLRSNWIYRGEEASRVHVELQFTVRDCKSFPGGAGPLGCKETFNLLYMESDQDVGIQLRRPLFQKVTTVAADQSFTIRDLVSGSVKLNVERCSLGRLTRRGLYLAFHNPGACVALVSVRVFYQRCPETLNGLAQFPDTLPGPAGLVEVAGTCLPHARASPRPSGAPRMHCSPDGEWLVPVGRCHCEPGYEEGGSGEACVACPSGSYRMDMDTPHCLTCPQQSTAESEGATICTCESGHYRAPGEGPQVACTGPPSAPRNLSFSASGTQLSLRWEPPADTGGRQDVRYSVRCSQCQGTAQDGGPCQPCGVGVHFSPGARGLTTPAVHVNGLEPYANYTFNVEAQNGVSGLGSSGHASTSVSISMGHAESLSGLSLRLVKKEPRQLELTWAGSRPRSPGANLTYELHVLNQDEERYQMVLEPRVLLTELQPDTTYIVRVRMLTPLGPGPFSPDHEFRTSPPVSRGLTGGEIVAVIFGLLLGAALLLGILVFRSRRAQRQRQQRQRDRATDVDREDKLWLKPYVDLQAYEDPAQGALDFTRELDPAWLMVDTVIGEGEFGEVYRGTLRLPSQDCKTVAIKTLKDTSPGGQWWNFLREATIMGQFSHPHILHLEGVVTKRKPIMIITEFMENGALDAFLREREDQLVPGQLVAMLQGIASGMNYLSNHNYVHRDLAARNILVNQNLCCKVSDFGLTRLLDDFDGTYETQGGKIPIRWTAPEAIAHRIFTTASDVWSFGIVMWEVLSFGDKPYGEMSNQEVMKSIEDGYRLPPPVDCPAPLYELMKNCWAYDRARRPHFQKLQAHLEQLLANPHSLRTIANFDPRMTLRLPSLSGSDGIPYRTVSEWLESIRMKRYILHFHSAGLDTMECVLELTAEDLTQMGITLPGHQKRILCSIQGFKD
Sequence of rat CYP2C13, Cyp2c13 (gene 171521) (P20814 whole entry, looked up): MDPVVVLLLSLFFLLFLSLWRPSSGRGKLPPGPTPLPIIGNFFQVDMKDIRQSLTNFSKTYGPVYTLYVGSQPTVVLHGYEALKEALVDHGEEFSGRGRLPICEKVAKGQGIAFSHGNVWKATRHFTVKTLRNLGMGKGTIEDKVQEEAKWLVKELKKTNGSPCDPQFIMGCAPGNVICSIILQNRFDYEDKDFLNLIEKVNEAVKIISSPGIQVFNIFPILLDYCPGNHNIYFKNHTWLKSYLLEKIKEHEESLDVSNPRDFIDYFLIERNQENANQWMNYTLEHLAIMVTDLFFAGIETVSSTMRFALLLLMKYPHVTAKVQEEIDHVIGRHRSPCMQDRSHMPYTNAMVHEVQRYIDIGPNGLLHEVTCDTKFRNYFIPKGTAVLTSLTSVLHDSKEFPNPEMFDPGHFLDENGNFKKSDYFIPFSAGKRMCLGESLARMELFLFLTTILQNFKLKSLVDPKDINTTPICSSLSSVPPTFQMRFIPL
Sequence of human CYP2D6, CYP2D6 (gene 1565) (P10635 whole entry, looked up): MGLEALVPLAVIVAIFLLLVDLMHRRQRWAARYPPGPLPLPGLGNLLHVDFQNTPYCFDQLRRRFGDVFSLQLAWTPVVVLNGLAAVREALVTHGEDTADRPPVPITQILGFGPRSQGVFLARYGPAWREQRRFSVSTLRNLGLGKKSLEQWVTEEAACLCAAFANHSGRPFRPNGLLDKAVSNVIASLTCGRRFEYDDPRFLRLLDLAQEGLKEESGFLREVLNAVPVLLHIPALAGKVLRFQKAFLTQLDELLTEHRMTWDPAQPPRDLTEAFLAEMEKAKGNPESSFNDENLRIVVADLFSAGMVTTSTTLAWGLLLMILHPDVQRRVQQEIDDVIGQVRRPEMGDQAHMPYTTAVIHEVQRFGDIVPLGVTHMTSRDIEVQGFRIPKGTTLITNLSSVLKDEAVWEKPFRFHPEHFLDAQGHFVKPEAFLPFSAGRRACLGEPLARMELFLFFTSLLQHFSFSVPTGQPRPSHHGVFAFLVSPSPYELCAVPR

As for `FC(F)(F)C(F)(F)C(F)(F)C(F)(F)C(F)(F)C(F)(F)CC[Si](Cl)(Cl)Cl`, the outcome in [1], in assay [2], in [3], in assay [4], in assay [5] and in assay [6] was inactive.

As to `NC(=O)C(F)(F)C(F)(F)C(F)(F)C(F)F`, the outcome in assay [1], in assay [2], in [3], in assay [4], in assay [5] and in [6] was inactive.

In the case of `CCOC(OCC)OCC`, in assay [7], the compound was called inactive.

In general, AC50 refers to the midpoint of the concentration-response curve, whichever way the signal moves. `Cc1ccc(S(=O)(=O)C(I)I)cc1`: the AC50 in [1] is 5.14 µM (active); in [2], 6.86 µM (active); in assay [3], 1.43 µM (active); in assay [4], 4.27 µM (active); in assay [5] it was 0.866 µM (active); in assay [6], 5.34 µM (active).

Regarding `C[C@]12CC[C@H]3C(=CCc4cc(O)ccc43)[C@@H]1CCC2=O`, the result in assay [1], in [2], in assay [3], in assay [4], in [5] and in [6] was inactive. In addition, the compound was called inactive in assay [8]. For the same compound, the AC50 in [9] was 1.95 µM (active).

Consider `C=CCOC(=O)CC(C)C`, for which the outcome in assay [10] was inactive.

As for `CCCCCCCCn1sc(Cl)c(Cl)c1=O`, the compound was called inactive in [11], in [12] and in assay [13]. Besides, the AC50 in [9] is 8.26 µM (active).

`CC(C)Nc1ccc(NC(C)C)c2c1C(=O)c1ccccc1C2=O`: the AC50 in assay [7] was 3.18 µM (active).

On to `CCCCCCCCCCCCCC[P+](CCCC)(CCCC)CCCC`, for which the AC50 was 20.2 µM (active) in assay [14] and 2.12 µM (active) in [15].

On to `Cc1ccc(O)c(-n2nc3ccccc3n2)c1`, for which the result in [1], in assay [2], in assay [3], in assay [4], in assay [5] and in assay [6] was inactive. The AC50 in [15] is 9.4 µM (active).

Consider `CCOC(=O)CC(=O)C(F)(F)C(F)(F)F`, for which the outcome in [1], in assay [2], in assay [3], in assay [4], in [5] and in assay [6] was inactive.

Regarding `CC(C)CCCC(C)CCO` (stereo not given), the AC50 is 20 µM (active) in assay [1], 30.6 µM (active) in assay [3], 20 µM (active) in assay [5] and 6.27 µM (active) in assay [15]. Further, the outcome in [2], in [4] and in [6] was inactive.
